{
  "source": "PubChem BioAssay (EPA / NIEHS)",
  "note": "Some compounds were tested as several samples or in several runs, with calls that do not always agree. Active and inactive are the calls of the source. The calls were made as follows: active = hit-call score of the fitted dose curve at least 0.9, where 1 is the maximum; inactive = score below 0.9.",
  "data": [
    {"assay": "CCTE_Harrill_HTTr_Viability_MCF7: CCTE's 6-hour Cell Viability Assessment for the High-Throughput Transcriptomics (HTTr) Platform, in MCF-7 cells cultured in DMEM + 10% fetal bovine serum, Harrill Lab (AID 2284010)", "description": "This is a cell-based assay that evaluates cell viability using high content imaging to evaluate membrane integrity using propidium iodide dye exclusion in a 384 well format.One of seven assay components measured from the CCTE_Harrill_HTTr_Viability assay. This was part of a full screening experiment. This is a cell-based assay that evaluates cell viability in MCF-7 cells cultured in DMEM + 10% fetal bovine serum. High content imaging is used to evaluate membrane integrity using propidium iodide dye exclusion. Measurements are taken at 6 hours after chemical dosing in 384-well format.The assay component endpoint CCTE_Harrill_HTTr_Viability_MCF7 was analyzed with bidirectional fitting relation to DMSO as the negative control and baseline of activity. Using a type of viability reporter, gain-of-signal activity can be used to evaluate membrane integrity using propidium iodide dye exclusion to understand changes in cytotoxicity. To generalize the intended target to other relatable targets, this assay endpoint is annotated to cell cycle, where the subfamily is cytotoxicity.\nChemicals were tested in MCF7 cells in an eight point dilution series with a six hour exposure duration.", "values": [
      {"smiles": "CC(C)Cc1ccc(C(C)C(=O)O)cc1", "note": "(stereo not given)", "outcome": "inactive"},
      {"smiles": "O=C1CCCCCCCCCCCC(=O)OCCO1", "outcome": "inactive"},
      {"smiles": "CCCCCCCCCO", "outcome": "inactive"},
      {"smiles": "NC(N)=S", "outcome": "inactive"},
      {"smiles": "O=C(O)c1cc(C(=O)O)c(C(=O)O)cc1C(=O)O", "outcome": "inactive"},
      {"smiles": "Cc1cccc(C)c1", "outcome": "inactive"},
      {"smiles": "Cc1ccncc1", "outcome": "inactive"},
      {"smiles": "C=CC(C)CCCC(C)(C)O", "note": "(stereo not given)", "outcome": "inactive"},
      {"smiles": "NC(=O)c1cnccn1", "outcome": "inactive"},
      {"smiles": "NC(=O)c1c(Cl)cccc1Cl", "outcome": "inactive"},
      {"smiles": "CC(O)CN", "note": "(stereo not given)", "outcome": "inactive"},
      {"smiles": "CNC(=C[N+](=O)[O-])NCCSCc1ccc(CN(C)C)o1", "outcome": "inactive"},
      {"smiles": "CC(=O)OC/C=C(C)/C=C/C=C(C)/C=C/C1=C(C)CCCC1(C)C", "outcome": "inactive"},
      {"smiles": "O=C(O)C1=NN(c2ccc(S(=O)(=O)O)cc2)C(=O)C1", "outcome": "inactive"},
      {"smiles": "CC/C(=C(\\c1ccccc1)c1ccc(OCCN(C)C)cc1)c1ccccc1", "outcome": "inactive", "AC50": "67.3 µM (active)"},
      {"smiles": "C[C@]12CC[C@@H]3c4ccc(O)cc4CC[C@H]3[C@@H]1CC[C@@H]2O", "outcome": "inactive"},
      {"smiles": "O=C1OC2(c3ccc(O)cc3Oc3cc(O)ccc32)c2ccccc21", "outcome": "inactive"},
      {"smiles": "[O-]/[N+](=N\\O)c1ccccc1", "outcome": "inactive"},
      {"smiles": "CCOC(=O)C=Cc1ccccc1", "outcome": "inactive"},
      {"smiles": "CCCCCC1CCC(=O)O1", "note": "(stereo not given)", "outcome": "inactive"},
      {"smiles": "CC(=O)C1C(=O)C=C(C)OC1=O", "note": "(stereo not given)", "outcome": "inactive"},
      {"smiles": "CC(O)COCC(C)O", "note": "(stereo not given)", "outcome": "inactive"},
      {"smiles": "CCCCCCCCCC(=O)OCC", "outcome": "inactive"},
      {"smiles": "CC(=O)N(C)C", "outcome": "inactive"},
      {"smiles": "NS(=O)(=O)c1cc(C(=O)O)c(NCc2ccco2)cc1Cl", "outcome": "inactive"},
      {"smiles": "CCCCOCCOCCO", "outcome": "inactive"},
      {"smiles": "O=C(O)c1cc2ccccc2cc1O", "outcome": "inactive"},
      {"smiles": "CC1=CCC(C(C)(C)O)CC1", "note": "(stereo not given)", "outcome": "inactive"},
      {"smiles": "c1ccc(Cc2ccccc2)cc1", "outcome": "inactive"},
      {"smiles": "CC(=O)CCC(=O)O", "outcome": "inactive"},
      {"smiles": "CCCCOC(=O)C(C)OC(=O)CCC", "note": "(stereo not given)", "outcome": "inactive"},
      {"smiles": "CCCCCC(=O)O[C@]1(C(C)=O)CC[C@H]2[C@@H]3CCC4=CC(=O)CC[C@]4(C)[C@H]3CC[C@@]21C", "outcome": "inactive"},
      {"smiles": "C#C[C@]1(O)CC[C@H]2[C@@H]3CCc4cc(O)ccc4[C@H]3CC[C@@]21C", "outcome": "inactive"},
      {"smiles": "CN(C)CCC=C1c2ccccc2CCc2ccccc21", "outcome": "inactive"},
      {"smiles": "C[C@H](CCC(=O)O)[C@H]1CC[C@H]2[C@@H]3CC[C@@H]4C[C@H](O)CC[C@]4(C)[C@H]3CC[C@]12C", "outcome": "inactive"},
      {"smiles": "CCCc1ccc(O)cc1", "outcome": "inactive"},
      {"smiles": "CN1CCc2cccc3c2[C@H]1Cc1ccc(O)c(O)c1-3", "outcome": "inactive"},
      {"smiles": "CC(C)(O)CCc1ccccc1", "outcome": "inactive"},
      {"smiles": "O=c1cc(-c2ccc(O)cc2)oc2cc(O)cc(O)c12", "outcome": "inactive"}
    ]}
  ]
}
